Measured values as given in PubChem BioAssay (EPA / NIEHS).
Records with an inconclusive call do not appear. Calls of active or inactive are those of the source. How the source made its calls: active means hit-call score of the fitted dose curve at least 0.9, where 1 is the maximum; inconclusive means response in the unintended direction; inactive means score below 0.9.

What was measured:
[1] = target: human Dual Specificity Protein Phosphatase 3 (DUSP3), DUSP3 (gene 1845) (UniProt P51452); test: NVS_ENZ_hDUSP3: NovaScreen (NVS) Enzymatic Assay for human Dual Specificity Protein Phosphatase 3 (DUSP3) (AID 2283152);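 further: phosphatase activity of recombinant human DUSP3 on a fluorogenic substrate without cells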
Summary of the method: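 Cell-free fluorescence-intensity enzyme activity assay with recombinant protein and substrate; loss of signal fitted relative to DMSO baseline. Primary screen in duplicate at 25 uM, actives then run in concentration series; measured 0 h after dosing.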

[2] = target: human Ephrin type-A Receptor 1 (EphA1), EPHA1 (gene 2041) (UniProt P21709); test: NVS_ENZ_hEphA1: NovaScreen (NVS) Enzymatic Assay for human Ephrin type-A Receptor 1 (EphA1) (AID 2283158);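 further: activity is signal loss versus DMSO meaning EphA1 kinase inhibition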
Summary of the method: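 Here the EphA1 protein is recombinant and the substrate fluorescent, with electrophoretic separation before fluorescence detection at 1 hour. Signal loss against DMSO defines activity; plate controls included; follow-up concentration series reach 50 uM.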

[3] = target: human Fibroblast Growth Factor Receptor 1 (FGFR1), FGFR1 (gene 2260) (UniProt P11362); test: NVS_ENZ_hFGFR1: NovaScreen (NVS) Enzymatic Assay for human Fibroblast Growth Factor Receptor 1 (FGFR1) (AID 2283159);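 on AC50: hits lower the signal so potencies describe inhibitors of the kinase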
Summary of the method: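 Cell-free recombinant kinase with fluorescent substrate, product separated by electrophoretic mobility shift; read 1 hour after dosing, loss of signal relative to DMSO. Initial screen in duplicate at 25 uM, actives followed in concentration series.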

[4] = target: human Esterase Plasma (ES), BCHE (gene 590) (UniProt P06276); test: NVS_ENZ_hES: NovaScreen (NVS) Enzymatic Assay for human Esterase Plasma (ES) (AID 2283157)
Summary of the method: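 Primary single-concentration screen at 25 uM in duplicate, then concentration-response to a 50 uM top dose. Human plasma esterase activity detected colorimetrically after 0.25 h incubation, with DMSO as baseline.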

[5] = target: human Casein Kinase 1-delta (CK1D), CSNK1D (gene 1453) (UniProt P48730); test: NVS_ENZ_hCK1D: NovaScreen (NVS) Enzymatic Assay for human Casein Kinase 1-delta (CK1D) (AID 2283148)
Summary of the method: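 Recombinant human CK1-delta, cell-free; fluorescent substrate with electrophoretic mobility-shift separation of product, read 1 h after dosing. Single 25 uM duplicate screen, then concentration-response up to 50 uM; loss of signal vs DMSO.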

[6] = target: human Epidermal Growth Factor Receptor (EGFR), EGFR (gene 1956) (UniProt P00533); test: NVS_ENZ_hEGFR: NovaScreen (NVS) Enzymatic Assay for human Epidermal Growth Factor Receptor (EGFR) (AID 2283151)
Procedure: NVS_ENZ_hEGFR is a biochemical, single-readout assay that uses extracted gene-proteins in a cell-free assay. Measurements were taken 1 hour after chemical dosing in a 384-well plate.NVS_ENZ_hEGFR is one of one assay component(s) measured or calculated from the NVS_ENZ_hEGFR assay. It is designed to make measurements of enzyme activity, a form of enzyme reporter, as detected with fluorescence intensity signals by Fluorescence and electrophoretic mobility shift technology.Data from the assay component NVS_ENZ_hEGFR was analyzed into 1 assay endpoint. This assay endpoint, NVS_ENZ_hEGFR, was analyzed in the positive analysis fitting direction relative to DMSO as the negative control and baseline of activity. Using a type of enzyme reporter, loss-of-signal activity can be used to understand changes in the enzymatic activity as they relate to the gene EGFR. Furthermore, this assay endpoint can be referred to as a primary readout, because this assay has produced multiple assay endpoints where this one serves a enzymatic activity function. To generalize the intended target to other relatable targets, this assay endpoint is annotated to the kinase intended target family, where the subfamily is receptor tyrosine kinase.
Binding assays used specific radioligands (tritiated, iodinated) with non-radioactive competitive displacement ligands in agonist or antagonist protocols (as indicated) and various reference compounds and inhibitors to titrate specific binding to receptors and transporters. Most enzyme assays (CYPs, kinases, phosphatases, proteases, HDACs) used recombinant protein and specific substrates (fluorescence mostly, some colorimetric and radioactive) and inhibitors, followed by a biochemical separation of substrate and product. All assays for the biochemical HTS were initially run in duplicate at a single concentration (10 uM for CYP450 assays and 25 uM for all others). Assay-chemical combinations meeting a pre-defined threshold (e.g., 30% inhibition and other criteria defined below) were then run in singleton concentration-response format with maximum concentration of 20 uM for CYPs and 50 uM for all others. Each assay was run with positive and negative controls, and concurrent controls on every plate. The follow-up (secondary) screen tested active chemical-pairs in concentration series, as well as a few additional assays not tested in the primary screen, some selected negative inactives, and several cases re-run in the concentration series for confirmatory purposes.

[7] = target: human Ephrin type-A Receptor 2 (EphA2), EPHA2 (gene 1969) (UniProt P29317); test: NVS_ENZ_hEphA2: NovaScreen (NVS) Enzymatic Assay for human Ephrin type-A Receptor 2 (EphA2) (AID 2283155)
Summary of the method: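 Enzyme activity of recombinant EphA2 read by fluorescence after mobility-shift separation, 1 h after dosing. Chemicals first tested at 25 uM (duplicate); those passing threshold run as concentration series, top 50 uM, single replicate, relative to DMSO.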

[8] = target: human Elastase, ELANE (gene 1991) (UniProt P08246); test: NVS_ENZ_hElastase: NovaScreen (NVS) Enzymatic Assay for human Elastase (AID 2283153)
Procedure: NVS_ENZ_hElastase is a biochemical, single-readout assay that uses extracted gene-proteins from Human neutrophils in a cell-free assay. Measurements were taken 1.5 hours after chemical dosing in a 96-well plate.NVS_ENZ_hElastase is one of one assay component(s) measured or calculated from the NVS_ENZ_hElastase assay. It is designed to make measurements of enzyme activity, a form of enzyme reporter, as detected with absorbance signals by Spectrophotometry technology.Data from the assay component NVS_ENZ_hElastase was analyzed into 1 assay endpoint. This assay endpoint, NVS_ENZ_hElastase, was analyzed in the positive analysis fitting direction relative to DMSO as the negative control and baseline of activity. Using a type of enzyme reporter, loss-of-signal activity can be used to understand changes in the enzymatic activity as they relate to the gene ELANE. Furthermore, this assay endpoint can be referred to as a primary readout, because this assay has produced multiple assay endpoints where this one serves a enzymatic activity function. To generalize the intended target to other relatable targets, this assay endpoint is annotated to the protease intended target family, where the subfamily is serine protease. […]

[9] = target: human Colony Stimulating Factor 1 Receptor (CSF1R), CSF1R (gene 1436) (UniProt P07333); test: NVS_ENZ_hCSF1R: NovaScreen (NVS) Enzymatic Assay for human Colony Stimulating Factor 1 Receptor (CSF1R) (AID 2283150)
Summary of the method: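 Compounds screened in duplicate at 25 uM, then concentration-response (top 50 uM) for those passing threshold such as 30% inhibition; recombinant CSF1R activity measured 1 h post-dosing via fluorescent substrate/product mobility-shift separation, loss of signal versus DMSO.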

[10] = target: human Ephrin type-B Receptor 2 (EphB2), EPHB2 (gene 2048) (UniProt P29323); test: NVS_ENZ_hEphB2: NovaScreen (NVS) Enzymatic Assay for human Ephrin type-B Receptor 2 (EphB2) (AID 2283156)
Summary of the method: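 Compounds were first tested in duplicate at 25 uM, with hits rerun singly in concentration series up to 50 uM. Enzyme activity on fluorescent substrate was read at 1 h by mobility-shift separation, scored as signal loss relative to DMSO.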

Sequence of human Ephrin type-A Receptor 1 (EphA1), EPHA1 (gene 2041) (P21709 whole entry, looked up): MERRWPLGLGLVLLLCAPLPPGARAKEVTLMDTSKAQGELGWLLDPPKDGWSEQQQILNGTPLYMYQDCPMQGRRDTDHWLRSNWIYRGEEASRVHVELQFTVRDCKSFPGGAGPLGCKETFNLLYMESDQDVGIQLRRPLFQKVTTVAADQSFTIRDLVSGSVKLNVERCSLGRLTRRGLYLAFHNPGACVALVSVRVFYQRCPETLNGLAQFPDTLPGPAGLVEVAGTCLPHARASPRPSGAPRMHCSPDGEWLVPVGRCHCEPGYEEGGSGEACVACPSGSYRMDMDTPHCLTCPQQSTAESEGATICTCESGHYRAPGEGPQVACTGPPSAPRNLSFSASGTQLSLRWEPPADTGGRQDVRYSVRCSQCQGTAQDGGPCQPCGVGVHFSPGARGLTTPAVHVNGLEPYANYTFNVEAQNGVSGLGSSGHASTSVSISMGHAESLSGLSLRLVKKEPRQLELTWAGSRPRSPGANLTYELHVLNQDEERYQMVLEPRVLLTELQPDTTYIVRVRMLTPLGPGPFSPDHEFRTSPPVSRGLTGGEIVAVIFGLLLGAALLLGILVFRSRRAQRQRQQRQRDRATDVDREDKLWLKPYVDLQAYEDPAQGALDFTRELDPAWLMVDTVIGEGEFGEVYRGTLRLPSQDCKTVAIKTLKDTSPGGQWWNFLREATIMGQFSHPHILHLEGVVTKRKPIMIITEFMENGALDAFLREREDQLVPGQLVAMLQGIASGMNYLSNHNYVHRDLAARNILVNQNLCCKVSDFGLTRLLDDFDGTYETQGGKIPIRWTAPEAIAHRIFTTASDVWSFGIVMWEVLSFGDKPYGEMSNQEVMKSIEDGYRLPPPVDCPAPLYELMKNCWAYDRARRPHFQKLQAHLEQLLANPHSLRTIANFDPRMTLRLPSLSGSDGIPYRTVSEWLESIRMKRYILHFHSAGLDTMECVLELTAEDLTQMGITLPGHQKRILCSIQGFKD
Sequence of human Fibroblast Growth Factor Receptor 1 (FGFR1), FGFR1 (gene 2260) (P11362 whole entry, looked up): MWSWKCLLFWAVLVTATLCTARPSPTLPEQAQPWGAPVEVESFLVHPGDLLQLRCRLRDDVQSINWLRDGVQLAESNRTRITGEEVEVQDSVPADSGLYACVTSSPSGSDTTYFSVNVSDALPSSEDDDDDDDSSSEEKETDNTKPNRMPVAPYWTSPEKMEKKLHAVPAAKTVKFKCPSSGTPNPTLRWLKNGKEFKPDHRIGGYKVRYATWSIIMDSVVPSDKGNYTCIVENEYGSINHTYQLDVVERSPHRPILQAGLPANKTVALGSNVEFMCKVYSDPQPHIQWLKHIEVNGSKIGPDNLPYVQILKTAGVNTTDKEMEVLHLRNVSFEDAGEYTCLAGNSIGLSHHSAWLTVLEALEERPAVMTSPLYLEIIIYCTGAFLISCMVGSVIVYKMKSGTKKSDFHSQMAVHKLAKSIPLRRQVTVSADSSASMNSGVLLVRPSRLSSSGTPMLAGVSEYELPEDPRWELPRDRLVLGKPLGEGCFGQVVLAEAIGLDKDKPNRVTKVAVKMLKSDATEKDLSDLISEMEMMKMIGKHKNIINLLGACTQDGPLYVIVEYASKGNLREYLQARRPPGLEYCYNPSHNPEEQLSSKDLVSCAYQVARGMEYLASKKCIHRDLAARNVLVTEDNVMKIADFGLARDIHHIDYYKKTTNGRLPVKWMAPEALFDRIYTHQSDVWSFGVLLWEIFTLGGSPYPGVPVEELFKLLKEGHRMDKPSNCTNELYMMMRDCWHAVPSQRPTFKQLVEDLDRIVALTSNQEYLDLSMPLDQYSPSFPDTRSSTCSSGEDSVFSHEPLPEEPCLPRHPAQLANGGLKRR
Sequence of human Esterase Plasma (ES), BCHE (gene 590) (P06276 whole entry, looked up): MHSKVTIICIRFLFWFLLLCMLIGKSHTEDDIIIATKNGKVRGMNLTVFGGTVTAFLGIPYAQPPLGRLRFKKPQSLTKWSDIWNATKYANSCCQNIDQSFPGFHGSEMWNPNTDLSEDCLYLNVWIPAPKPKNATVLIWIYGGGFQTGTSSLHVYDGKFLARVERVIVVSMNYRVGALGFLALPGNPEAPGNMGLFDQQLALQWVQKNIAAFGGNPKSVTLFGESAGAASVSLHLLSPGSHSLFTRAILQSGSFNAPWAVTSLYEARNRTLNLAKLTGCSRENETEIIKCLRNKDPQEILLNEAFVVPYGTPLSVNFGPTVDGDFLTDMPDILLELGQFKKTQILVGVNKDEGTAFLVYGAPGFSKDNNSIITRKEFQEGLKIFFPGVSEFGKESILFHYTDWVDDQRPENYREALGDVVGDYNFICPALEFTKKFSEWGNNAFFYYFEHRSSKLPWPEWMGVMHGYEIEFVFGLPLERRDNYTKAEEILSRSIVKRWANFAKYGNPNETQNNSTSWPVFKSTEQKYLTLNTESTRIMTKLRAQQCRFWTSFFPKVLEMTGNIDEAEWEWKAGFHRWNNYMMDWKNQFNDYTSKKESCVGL
Sequence of human Dual Specificity Protein Phosphatase 3 (DUSP3), DUSP3 (gene 1845) (P51452 whole entry, looked up): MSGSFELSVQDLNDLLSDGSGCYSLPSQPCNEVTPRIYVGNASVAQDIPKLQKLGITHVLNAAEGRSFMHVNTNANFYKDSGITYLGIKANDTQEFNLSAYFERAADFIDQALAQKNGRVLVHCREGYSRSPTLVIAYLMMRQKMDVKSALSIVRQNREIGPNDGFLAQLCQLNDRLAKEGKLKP
Sequence of human Epidermal Growth Factor Receptor (EGFR), EGFR (gene 1956) (P00533 whole entry, looked up): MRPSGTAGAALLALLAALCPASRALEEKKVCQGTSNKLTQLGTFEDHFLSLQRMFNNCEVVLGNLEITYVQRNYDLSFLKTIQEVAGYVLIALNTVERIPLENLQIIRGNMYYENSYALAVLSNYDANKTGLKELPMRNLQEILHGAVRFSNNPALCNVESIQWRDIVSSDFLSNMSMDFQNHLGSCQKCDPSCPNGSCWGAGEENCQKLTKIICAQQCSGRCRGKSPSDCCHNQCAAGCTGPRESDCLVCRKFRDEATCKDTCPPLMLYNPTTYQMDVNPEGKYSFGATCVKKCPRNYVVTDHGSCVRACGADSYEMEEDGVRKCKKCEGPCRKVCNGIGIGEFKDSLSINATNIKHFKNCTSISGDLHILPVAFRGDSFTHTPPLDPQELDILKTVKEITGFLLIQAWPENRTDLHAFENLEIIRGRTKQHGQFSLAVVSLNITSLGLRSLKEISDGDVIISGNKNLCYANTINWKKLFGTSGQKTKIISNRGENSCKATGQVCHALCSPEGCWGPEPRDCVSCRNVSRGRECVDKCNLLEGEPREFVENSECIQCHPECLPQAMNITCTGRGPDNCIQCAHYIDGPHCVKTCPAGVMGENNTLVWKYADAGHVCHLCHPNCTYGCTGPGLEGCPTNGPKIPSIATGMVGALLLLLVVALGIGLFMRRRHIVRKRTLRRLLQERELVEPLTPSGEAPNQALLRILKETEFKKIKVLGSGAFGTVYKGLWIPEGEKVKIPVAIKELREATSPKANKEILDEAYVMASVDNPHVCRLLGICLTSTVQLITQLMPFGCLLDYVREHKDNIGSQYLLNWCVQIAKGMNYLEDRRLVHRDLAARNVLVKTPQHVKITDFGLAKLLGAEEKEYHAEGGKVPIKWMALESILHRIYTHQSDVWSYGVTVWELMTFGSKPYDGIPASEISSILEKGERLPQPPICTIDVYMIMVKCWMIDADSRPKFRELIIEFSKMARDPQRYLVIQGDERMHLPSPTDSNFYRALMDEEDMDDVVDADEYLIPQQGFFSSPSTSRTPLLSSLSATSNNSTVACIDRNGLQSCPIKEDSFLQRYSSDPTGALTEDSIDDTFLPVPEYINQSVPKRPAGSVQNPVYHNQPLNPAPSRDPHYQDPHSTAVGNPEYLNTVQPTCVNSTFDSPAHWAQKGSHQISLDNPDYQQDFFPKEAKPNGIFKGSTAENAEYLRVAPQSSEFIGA
Sequence of human Colony Stimulating Factor 1 Receptor (CSF1R), CSF1R (gene 1436) (P07333 whole entry, looked up): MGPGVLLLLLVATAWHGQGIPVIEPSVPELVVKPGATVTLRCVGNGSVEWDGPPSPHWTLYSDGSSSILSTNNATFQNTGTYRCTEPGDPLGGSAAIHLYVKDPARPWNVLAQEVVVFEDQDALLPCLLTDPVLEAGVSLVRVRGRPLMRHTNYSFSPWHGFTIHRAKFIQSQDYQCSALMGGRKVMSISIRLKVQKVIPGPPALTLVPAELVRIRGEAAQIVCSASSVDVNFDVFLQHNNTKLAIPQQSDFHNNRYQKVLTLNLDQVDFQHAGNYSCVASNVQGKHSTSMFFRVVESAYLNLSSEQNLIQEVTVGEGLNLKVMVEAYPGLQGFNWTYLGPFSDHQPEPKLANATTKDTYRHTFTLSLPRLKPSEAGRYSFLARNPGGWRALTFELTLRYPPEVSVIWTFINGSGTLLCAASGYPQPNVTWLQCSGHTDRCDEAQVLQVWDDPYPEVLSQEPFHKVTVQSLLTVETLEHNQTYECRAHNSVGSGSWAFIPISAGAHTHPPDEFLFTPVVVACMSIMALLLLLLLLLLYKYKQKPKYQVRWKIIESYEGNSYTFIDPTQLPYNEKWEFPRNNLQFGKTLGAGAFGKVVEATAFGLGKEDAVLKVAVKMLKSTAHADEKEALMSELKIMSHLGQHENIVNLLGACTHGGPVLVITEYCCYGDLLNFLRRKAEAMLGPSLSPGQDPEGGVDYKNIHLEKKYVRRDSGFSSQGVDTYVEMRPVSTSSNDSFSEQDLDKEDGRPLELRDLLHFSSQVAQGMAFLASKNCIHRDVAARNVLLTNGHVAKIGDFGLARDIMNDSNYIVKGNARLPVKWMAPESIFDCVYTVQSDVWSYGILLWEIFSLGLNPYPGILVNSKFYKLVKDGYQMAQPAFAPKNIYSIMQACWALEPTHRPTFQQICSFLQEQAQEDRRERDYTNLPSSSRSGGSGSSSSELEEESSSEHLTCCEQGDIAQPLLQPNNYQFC
Sequence of human Elastase, ELANE (gene 1991) (P08246 whole entry, looked up): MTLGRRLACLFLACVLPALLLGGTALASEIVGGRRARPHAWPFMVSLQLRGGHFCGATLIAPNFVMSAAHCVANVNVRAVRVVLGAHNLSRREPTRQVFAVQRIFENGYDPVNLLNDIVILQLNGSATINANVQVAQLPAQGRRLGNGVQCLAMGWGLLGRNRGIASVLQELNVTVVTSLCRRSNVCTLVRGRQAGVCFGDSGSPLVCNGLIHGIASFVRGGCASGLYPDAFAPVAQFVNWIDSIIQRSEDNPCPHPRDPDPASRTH

## Cc1cc(C(C)(C)c2ccc(O)c(C)c2)ccc1O
[1]
  AC50: 12.5 µM (active)

## c1ccc(-c2cccc(-c3ccccc3)c2)cc1
[2]
  AC50: 2.51 µM (active)

## O=C(Cl)OCCOCCOC(=O)Cl
[2]
  AC50: 6.6 µM (active)

## c1ccc2sc(SNC3CCCCC3)nc2c1
[2]
  AC50: 13.9 µM (active)

## COc1nn(C(=O)NS(=O)(=O)c2ccccc2OC(F)(F)F)c(=O)n1C
[3]
  outcome: inactive

## O=[N+]([O-])c1ccc(Nc2ccccc2)cc1
[2]
  outcome: inactive

## O=c1oc2ccccc2c(O)c1C(CC(O)c1ccc(-c2ccc(Br)cc2)cc1)c1ccccc1 (configuration not stated)
[1]
  AC50: 9.57 µM (active)
[2]
  outcome: inactive

## Nc1ccc(N)cc1
[4]
  outcome: inactive
[2]
  outcome: inactive

## OC[P+](CO)(CO)CO
[2]
  outcome: inactive

## CCOC(=O)C(SP(=S)(OC)OC)c1ccccc1 (configuration not stated)
[1]
  AC50: 18.7 µM (active)
[4]
  AC50: 4.29 µM (active)

## CCOP(=O)(OCC)OC(=CCl)c1ccc(Cl)cc1Cl
[4]
  AC50: 1.22 µM (active)
[2]
  outcome: inactive

## CC(C)O.CC(C)O.OCCN(CCO)CCO.OCCN(CCO)CCO.[Ti]
[5]
  AC50: 10.8 µM (active)
[1]
  AC50: 10.3 µM (active)
[2]
  outcome: inactive
[3]
  AC50: 1.9 µM (active)

## C=C(C)C(=O)OCC(CC)CCCC (configuration not stated)
[2]
  outcome: inactive

## CC(C)(C#N)N=NC(C)(C)C#N
[2]
  outcome: inactive

## CCCCC(CC)COC(=O)Cl (configuration not stated)
[2]
  outcome: inactive

## CCCCCCCCCCCCOS(=O)(=O)O
[6]
  AC50: 36.5 µM (active)
[7]
  AC50: 40.8 µM (active)
[3]
  AC50: 13.9 µM (active)

## CCOP(=S)(OCC)OP(=S)(OCC)OCC
[1]
  AC50: 17 µM (active)
[4]
  AC50: 2.56 µM (active)

## Nc1c(Oc2ccccc2)cc(O)c2c1C(=O)c1ccccc1C2=O
[2]
  outcome: inactive

## Clc1cccc(Cl)c1Cl
[6]
  outcome: inactive
[2]
  outcome: inactive
[3]
  outcome: inactive

## COc1ccccc1N
[2]
  outcome: inactive

## CN(C)C(=S)S
[1]
  AC50: 8.6 µM (active)

## CNC(=O)CSP(=O)(OC)OC
[2]
  outcome: inactive

## CC(C)[N+](=O)[O-]
[2]
  outcome: inactive

## O=C(O)C1(c2ccc3c(c2)OC[C@H](Cc2ccc(-c4ccccc4)cc2)[C@H]3O)CCCC1
[1]
  AC50: 13.8 µM (active)
[8]
  AC50: 17.7 µM (active)
[3]
  outcome: inactive

## O=S(=O)(c1ccc(Cl)cc1)c1cc(Cl)c(Cl)cc1Cl
[2]
  outcome: inactive

## ClCCCCl
[2]
  AC50: 10.5 µM (active)

## CCN(CC)C(=O)C(Cl)=C(C)OP(=O)(OC)OC
[4]
  AC50: 25 µM (active)

## O=C(N[C@H]1CN2CCC1CC2)c1ccc2c(c1)OCCO2
[9]
  outcome: inactive
[6]
  outcome: inactive
[2]
  outcome: inactive
[3]
  outcome: inactive

## N#CCCC(Br)(C#N)CBr (configuration not stated)
[4]
  AC50: 19.2 µM (active)

## N#Cc1cccnc1
[9]
  outcome: inactive
[7]
  outcome: inactive
[2]
  outcome: inactive
[3]
  outcome: inactive

## CC1CC(=O)O1 (configuration not stated)
[2]
  outcome: inactive

## CCCCCCCCCCCCc1cccc(S(=O)(=O)O)c1
[5]
  AC50: 28.6 µM (active)
[9]
  AC50: 17.3 µM (active)
[6]
  AC50: 19.6 µM (active)
[1]
  AC50: 16.8 µM (active)
[8]
  AC50: 26.7 µM (active)
[10]
  outcome: inactive
[2]
  AC50: 32.9 µM (active)
[3]
  AC50: 11.4 µM (active)

## CCOC(=O)CCN(SN(C)C(=O)Oc1cccc2c1OC(C)(C)C2)C(C)C
[1]
  AC50: 9.03 µM (active)
[4]
  AC50: 14 µM (active)
[2]
  AC50: 4.87 µM (active)
